# Source: PubChem (National Center for Advancing Translational Sciences (NCATS))
# Hits are enriched below; roughly 2.4% of the tested compounds scored in any of these assays.
# POLB inh: DNA polymerase beta (human) inhibition; 340,000 compounds, 1.3% hits; Potency, µM (top dose mostly 114 µM), without a hit: top-dose activity change, negative = inhibition, most hits filed as inhibitors; Pol beta primer extension/strand displacement, fluorescence kinetic; P06746; further: on the % scale 0 is the no-effect control and ±100 the full control effect
#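 Curves were derived by four-parameter Hill fits of normalized qHTS data. The kinetic fluorescent primer-extension read was taken at 0 and 10 min after 50 nM substrate, following a 15 min room-temperature preincubation of 10 nM enzyme with compounds.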
# Pol iota inh: inhibitors of human DNA polymerase iota; Pol iota fluorescent replication assay, 10 min; Potency, µM (highest dose often 115 µM), for the others: top-dose activity, negative = inhibition, most hits filed as inhibitors; 390,000 compounds, 1% hits; AID 588590
#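 Fluorescent replication assay read twice, at 0 min and 10 min after adding 50 nM (final) substrate. Enzyme (10 nM) and compounds were first incubated 15 min at room temperature; enzyme-free buffer wells were negative controls.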
# POLK inh: inhibitors of human DNA polymerase kappa; Q9UBT6; purified Pol kappa, fluorescent DNA synthesis assay, 10 min; Potency, µM (series often up to 107 µM), inactives show at the top dose activity, negative = inhibition, most hits filed as inhibitors; 400,000 compounds, 0.53% hits; AID 588579; further: on the % scale 0 is the no-effect control and ±100 the full control effect
# Target sequence (Q9UBT6 whole entry, looked up): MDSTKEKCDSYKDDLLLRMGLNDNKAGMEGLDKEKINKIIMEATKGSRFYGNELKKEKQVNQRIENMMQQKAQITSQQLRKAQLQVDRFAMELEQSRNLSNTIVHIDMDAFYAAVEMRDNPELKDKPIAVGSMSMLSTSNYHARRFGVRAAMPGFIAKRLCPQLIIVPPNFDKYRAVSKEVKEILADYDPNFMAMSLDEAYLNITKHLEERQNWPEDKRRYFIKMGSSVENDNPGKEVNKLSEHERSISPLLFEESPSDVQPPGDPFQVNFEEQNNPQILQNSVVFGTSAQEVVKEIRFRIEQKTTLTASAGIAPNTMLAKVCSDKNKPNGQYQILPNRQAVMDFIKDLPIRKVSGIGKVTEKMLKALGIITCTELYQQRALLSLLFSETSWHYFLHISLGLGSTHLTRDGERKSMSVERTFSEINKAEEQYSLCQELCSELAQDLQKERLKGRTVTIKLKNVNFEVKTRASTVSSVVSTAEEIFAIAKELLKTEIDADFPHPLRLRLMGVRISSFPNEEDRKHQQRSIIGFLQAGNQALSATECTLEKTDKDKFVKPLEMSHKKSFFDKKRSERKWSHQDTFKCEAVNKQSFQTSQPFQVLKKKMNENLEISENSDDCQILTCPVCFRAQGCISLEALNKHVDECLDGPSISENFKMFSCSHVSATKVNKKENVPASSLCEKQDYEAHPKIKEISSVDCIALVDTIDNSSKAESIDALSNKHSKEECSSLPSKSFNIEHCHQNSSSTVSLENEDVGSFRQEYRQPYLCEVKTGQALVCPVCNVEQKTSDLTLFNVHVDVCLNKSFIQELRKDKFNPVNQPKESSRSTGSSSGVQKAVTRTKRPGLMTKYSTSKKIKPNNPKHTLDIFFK
#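 Fluorescent qHTS in 1536-well format: enzyme (10 nM) and compound sat 15 min at room temperature before 50 nM substrate (final) was added. Signal taken at 0 and 10 min; no-enzyme buffer wells were negative controls.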
# FEN1 inh: inhibitors of human flap endonuclease 1; Recombinant FEN1 flap cleavage, fluorescence, 15 min; AID 588795; P39748; 390,000 compounds, 0.35% hits; Potency, µM (series often up to 114 µM), for inactives: at the top dose activity change, negative = inhibition, usual class: inhibitors; further: on the % scale 0 is the no-effect control and ±100 the full control effect; nearly all actives have a fitted effect of over 65% in size
#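 Read-out was taken twice, immediately and after 15 min, following addition of 50 nM substrate to 10 nM FEN1 that had sat with test compound for 15 min at room temperature. Curves came from a four-parameter Hill model.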
# Pol eta inh: DNA polymerase eta (human) inhibition | recombinant Pol eta, fluorescent DNA replication assay | Potency, µM (top dose mostly 114 µM), without a hit: at the top dose activity change, negative = inhibition, usual class: inhibitors | 390,000 compounds, 1.2% hits | AID 588591; further: on the % scale 0 is the no-effect control and ±100 the full control effect
#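 Pol eta (10 nM) was preincubated with compounds for 15 min at room temperature, after which fluorescent replication substrate (50 nM final) was added to start the reaction. Fluorescence was read kinetically at 0 and 10 min.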
# WRN inhibitor: inhibitors of human WRN helicase; Potency, µM (highest dose often 114 µM), for the others: at the highest dose activity change, negative = inhibition, most hits filed as inhibitors; Q14191; AID 651768; WRN helicase unwinding, fluorescent forked duplex, kinetic; 360,000 compounds, 0.46% hits; further: on the % scale 0 is the no-effect control and ±100 the full control effect; nearly all actives have a fitted effect of over 55% in size
#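 Kinetic fluorescence helicase assay: unwinding of a quenched forked DNA duplex (100 nM final) with 2 mM ATP final raises red fluorescence (525/598 nm). Compounds sat 15 min at room temperature with 20 nM WRN beforehand.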
# The depositor's hits bear a star; u = inconclusive; x = no result given; [ ] = another dose, or the depositor's remark. The call rests on the fitted dose curve; in most records, active means well fitted curve in the direction sought with a large enough effect; inconclusive means small, poorly fitted or top-dose-only effect, or another doubt; inactive means no such curve, though single readings can be large; an effect the other way counts as inactive or inconclusive. Potency means the concentration at half of the fitted maximal effect.
SMILES,POLB inh,Pol iota inh,POLK inh,FEN1 inh,Pol eta inh,WRN inhibitor
CN(C)C(=O)COC(=O)c1ccccc1OCC(=O)Nc1ccc(Br)cc1,x,-0.3%,-5.5%,-2.4%,x,x
O=C(CC(c1ccccc1)c1cc(Br)ccc1O)NCC1(c2ccccc2)CCCC1 (configuration not stated),1.2%,-0.8%,-15.9%,-16.1%,-16.8%,x
COc1ccc(-n2c(O)c(/C=N/NS(=O)(=O)c3cccc([N+](=O)[O-])c3)c3ccccc3c2=O)cc1OC,-20.0%,u,-9.1%,-8.6%,-10.5%,14.1µM*
Cc1ccc(Cl)cc1NC(=O)CN1C(=O)CCc2ccccc21,0.5%,17.0%,1.5%,5.9%,-9.5%,x
CNc1ccc(C=C2c3ccccc3-c3ccccc32)cc1,x,9.6%,-11.3%,-21.7%,x,x
NC(=O)C(=CNc1nc(-c2ccc(Cl)c(Cl)c2)cs1)C(N)=O,1.41µM*,x,x,x,x,x
CN1CCOc2cc(S(=O)(=O)N3CCN(c4nc(-c5cccs5)nc5ccccc45)CC3)ccc21,x,10.6%,-19.6%,6.1%,x,x
N#CCCn1c(=O)c(-c2cccc(C#N)c2)nc2cnc(N3CCOCC3)nc21,x,x,1.6%[60.1 µM],x,x,x
COc1cc(C(=O)O)ccc1OC(C)=O,23.9%,89.1µM*,-3.2%,-6.0%,-2.6%,-26.1%
N#C/C(=C\c1ccc(Sc2ccccc2)o1)c1nc2ccccc2[nH]1,39.8µM*,-4.2%,-29.6%,u,u,u
COCCNC(=O)c1ccccc1NC(=O)Nc1ccccc1,10.3%,46.8%,-1.1%,10.1%,-17.4%,-8.0%
CCC(C(=O)NC1C(=O)N2C(C(=O)O)=C(CSc3nnc(C)s3)CSC12)c1ccccc1 (configuration not stated),x,-27.0%,-28.9%,16.1%,u,-10.5%
CN(C)c1ccc(NC(=O)CSc2nc3c(c(=O)[nH]2)CCCC3)cc1,u,u,u,-7.7%,79.4µM*,-1.6%[11.6 µM]
Cc1cccc(N2CCn3c2nc2c3c(=O)n(CCc3ccccc3)c(=O)n2C)c1,39.8µM*,19.2%,-15.8%,-1.7%,-22.7%,x
O=C(c1nc2ccc(Cl)cn2c1CN1CCCC1)N1CCc2ccccc2C1,u,17.8µM*,u,-19.8%,31.6µM*,-10.8%[11.6 µM]
CCOc1cc(CNc2ccc(N(C)C)cc2)cc(Br)c1OCC(=O)NC(C)(C)C,-22.7%,8.91µM*,-11.8%,-23.8%,-6.0%,-25.0%
NC(=NCc1ccc2c(c1)OCO2)NC(=O)c1ccccc1,22.0%,-2.1%,-3.4%,-12.5%,79.4µM*,u
CCCCCCCCCCCCCCC[C@@H](O)[C@H](CO)NC(=O)CCCCCCC,x,x,6.4%[19.4 µM],x,x,x
Cc1cc(C)c2c(c1)C1C=CCC1C(C(=O)O)N2 (configuration not stated),x,u,28.2µM*,22.4µM*,x,x
COc1cc(/C=N/NC(=O)c2ccncc2)ccc1OC(C)=O,27.9%,-0.1%,4.6%,0.9%,-12.7%,-0.9%
COc1ccc(OCC(=O)Nc2ccccc2Cl)cc1,17.8µM*,23.7%,-0.7%,1.1%,-2.8%,1.5%
Cc1cc(C)c(NC(=O)CN2C(=O)c3cccnc3Oc3ccc(C)cc32)c(C)c1,u,89.1µM*,-1.6%[60.1 µM],-4.5%,1.6%,x
Cc1cc(S(=O)(=O)C(CNC(=O)COc2ccccc2)c2cccs2)ccc1F (configuration not stated),1.7%,-19.5%,-1.8%[60.1 µM],-17.1%,6.5%,x
COc1ccc(/C=C2\SC(=N)N(c3nccs3)C2=O)cc1OC,u,23.1%,-21.2%,79.4µM*,u,-25.0%[57.1 µM]
O=C(NC1CCCCCC1)C1CCC(CNS(=O)(=O)c2cccc3cccnc23)CC1 (configuration not stated),x,3.1%,7.5%,-12.5%,x,x
SMILES,POLB inh,Pol iota inh,POLK inh,FEN1 inh,Pol eta inh,WRN inhibitor
O=C(O)c1ccc2cccnc2n1,3.4%,123.7%,-8.9%,-1.1%,u,u
COC(=O)CCC(=O)OC1(C)C(=O)C=C2C=C3CCCN3C=C2C1=O (configuration not stated),-25.7%,u,u,u,50.1µM*,-2.7%
O=C(/C=C/c1ccco1)NC(=S)Nc1ccccn1,39.8µM*,-6.0%,-24.5%,12.0%,4.0%,-7.8%
Cc1cccc(NC(=O)CNCC(=O)Nc2cccc(C)c2C)c1C,40.5%,52.8%,18.2%,6.9%,-5.1%,5.0%
CCC(CC)C1C(C#N)=C(N)Oc2cc(C)oc(=O)c21 (configuration not stated),-8.0%,-2.8%,-4.4%,7.0%,9.4%,-4.6%
COc1cc(/C=N/NC(=O)c2ccc(-n3cccc3)cc2)ccc1O,12.6µM*,89.1µM*,u,-22.5%,22.4µM*,-21.9%[11.6 µM]
Cc1ccc(S(=O)(=O)N2CCCCC2)cc1NC(=O)CCc1nc2ccccc2c(=O)[nH]1,x,u,-7.6%,7.0%,28.2µM*,-24.5%
COc1ccc(CCn2c(=S)[nH]c3cc(C(=O)NCc4ccco4)ccc3c2=O)cc1OC,22.4µM*,3.3%,-12.4%,1.8%,u,-16.1%
CSCC[C@H](NC(=O)[C@H](Cc1ccc(OS(=O)(=O)O)cc1)NC(=O)[C@@H](N)CC(=O)O)C(=O)NCC(=O)N[C@@H](Cc1c[nH]c2ccccc12)C(=O)N[C@@H](CCSC)C(=O)N[C@@H](CC(=O)O)C(=O)N[C@@H](Cc1ccccc1)C(N)=O,x,x,7.5%[60.1 µM],x,x,x
CN(C)CCNC(=O)c1cccc2[nH]c(-c3ccncc3)nc12,x,u,-33.0%,44.7µM*,14.5%,3.5%[11.6 µM]
COc1cc(NC(=O)c2nc3cc(C)c(C)cc3n(C)c2=O)cc(OC)c1OC,0.7%,1.6%,-27.7%,-7.0%,-24.0%,x
CNC(CC(=O)c1ccc([N+](=O)[O-])cc1)C(Cl)(Cl)Cl (configuration not stated),30.1%,10.8%,-4.9%,1.6%,-9.4%,44.7µM*
O=S(=O)(Nc1cccnc1)c1cccc2ccccc12,x,-16.8%,3.2%,13.1%,x,x
COc1ccc(-c2cc(=O)c3c(O)cc(O)cc3o2)cc1,x,41.6%,1.3%,-16.5%,-19.9%,-0.1%
O=C(Cc1ccc(Cl)cc1)c1ccc(O)cc1,1.6%,50.1µM*,-18.4%,-0.6%,1.4%,-2.0%[11.6 µM]
CN1/C(=C/C(=O)COC(=O)CN2C(=O)C3CC=CCC3C2=O)C(C)(C)c2ccccc21 (configuration not stated),x,-20.0%,-15.0%,-23.6%,-10.8%,-0.4%
Cc1ccc(Nc2nc(NCc3ccco3)nc3nccnc23)cc1C,x,0.5%,-14.4%,-15.0%,x,x
C/C=C/C=C/C(=O)N1CC2(CC(c3cccc(NC(=O)/C=C/C)c3)=NO2)C[C@@H]1C(N)=O (some centres not stated),-1.3%,39.8µM*,u,-14.9%,u,-16.8%[11.6 µM]
CCOc1cc(/C=N/Nc2nc3ccccc3[nH]2)cc(Br)c1OCC(=O)N(C)C,u,97.8%,-28.4%,-4.2%,-27.7%,-25.1%
